Assay results taken from PubChem BioAssay AID797 (University of Pittsburgh Molecular Library Screening Center, 2007).
The whole screen tested about 200,000 compounds, of which about 110 (0.055%) were called active. Rule as the data show it: active = inhibition above about 50%; inactive = the rest. Shown is part of a subset that was picked to be rich in actives. Where a SMILES comes first, the peptide text is derived from it. [ ]: non-standard residue; d: D form. ξ: configuration not given here. ξM = CSCCC(N)C(=O)O

Biological target: Serine/threonine-protein kinase D1 (Homo sapiens) (UniProt Q15139)
Sequence (Q15139 whole entry, looked up): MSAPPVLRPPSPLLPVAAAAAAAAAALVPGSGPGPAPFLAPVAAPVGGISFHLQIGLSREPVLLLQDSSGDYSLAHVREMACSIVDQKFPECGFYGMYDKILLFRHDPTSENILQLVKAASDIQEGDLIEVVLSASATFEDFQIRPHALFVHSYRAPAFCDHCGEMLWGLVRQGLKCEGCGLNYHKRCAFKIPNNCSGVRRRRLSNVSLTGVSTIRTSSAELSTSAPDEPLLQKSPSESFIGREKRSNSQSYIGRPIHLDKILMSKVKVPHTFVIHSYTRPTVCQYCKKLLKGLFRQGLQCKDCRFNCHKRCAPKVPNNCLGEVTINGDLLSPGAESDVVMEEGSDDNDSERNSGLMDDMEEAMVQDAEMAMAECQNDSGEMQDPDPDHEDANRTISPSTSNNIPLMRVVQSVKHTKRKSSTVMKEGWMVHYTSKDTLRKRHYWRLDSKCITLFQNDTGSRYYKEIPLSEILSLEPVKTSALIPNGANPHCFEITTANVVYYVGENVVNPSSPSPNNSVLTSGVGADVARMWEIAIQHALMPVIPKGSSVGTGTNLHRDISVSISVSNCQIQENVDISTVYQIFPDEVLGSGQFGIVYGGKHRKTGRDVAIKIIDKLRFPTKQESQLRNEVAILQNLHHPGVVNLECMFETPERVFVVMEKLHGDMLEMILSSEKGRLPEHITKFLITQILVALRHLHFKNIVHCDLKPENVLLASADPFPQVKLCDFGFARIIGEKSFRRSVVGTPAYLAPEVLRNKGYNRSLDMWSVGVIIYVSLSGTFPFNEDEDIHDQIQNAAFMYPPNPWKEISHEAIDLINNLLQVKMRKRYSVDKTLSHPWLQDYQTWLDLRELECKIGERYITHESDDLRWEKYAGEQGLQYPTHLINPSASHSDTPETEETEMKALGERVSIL
Assay: protein kinase D1 activity blockers – biochemical, fluorescence polarization (AID 797)
Details: PKD1 kinase fluorescence polarization assay; hits give high values; concentration not given here

Row | SMILES | inhibition
1 | Cc1ccccc1NS(=O)(=O)CCCCC(Cl)(Cl)Cl | -2.05% (inactive)
2 | O=C(O)CC(SCC(=O)Nc1ccc(Br)cc1)C(=O)O (stereo not drawn) | -6.53% (inactive)
3 | N=C1C(c2nc3ccccc3s2)=C(O)CN1NC(=O)c1ccc([N+](=O)[O-])cc1 | -8.3% (inactive)
4 | O=C(Cc1ccc([N+](=O)[O-])cc1)N/N=C/c1ccco1 | -4.83% (inactive)
5 | CCOC(=O)C(CC)/C(C)=N\NC(=O)c1cccc(C)c1 (stereo not drawn) | -4.87% (inactive)
6 | O=C1CCCC2=C1C(c1cccs1)CC(=O)N2c1ccc(F)cc1 (stereo not drawn) | -3.47% (inactive)
7 | O=C(N1CCCC1)C12CC3CC(C1)CC(C(=O)N1CCCC1)(C3)C2 | -14.2% (inactive)
8 | CSc1cccc(NC(=S)N(Cc2ccccc2)Cc2ccccn2)c1 | -9.2% (inactive)
9 | CCCCSc1nc2ccccc2[nH]1 | -6.36% (inactive)
10 | CCC(C)NCC(=O)Nc1ccc([N+](=O)[O-])cc1C(=O)Nc1ccccc1F (stereo not drawn) | -10.9% (inactive)
11 | COc1cccc(CNC(=O)CCN2C(=S)NC(C)(C)CC2C)c1 (stereo not drawn) | 16.6% (inactive)
12 | Cc1ccc(-n2cc(CN(C)Cc3nccn3C)c(-c3cccc(C)c3)n2)cc1 | -5.32% (inactive)
13 | CCNC(=O)CC1C(=O)N(c2ccc(F)cc2)C(=O)N1Cc1cccs1 (stereo not drawn) | 4.62% (inactive)
14 | Cc1cn(C)c(=O)n(C)c1=O | 1.43% (inactive)
15 | COC(=O)CNC(=O)C(CCSC)NC(C)=O (stereo not drawn) (Ac-[ξM]-Gly-OMe) | 9.67% (inactive)
16 | O=C(Nc1cccnc1)c1ccc(Cl)cc1[N+](=O)[O-] | -1.12% (inactive)
17 | COc1c(C)cc(C(=O)C2CCCN(S(=O)(=O)c3c(C)noc3C)C2)cc1C (stereo not drawn) | 11.5% (inactive)
18 | Cc1ccc(NC(=O)CN2CCC(C(N)=O)CC2)cc1[N+](=O)[O-] | 5.71% (inactive)
19 | Cc1ccc2c(=O)oc(N(C)C)nc2c1 | 1.27% (inactive)
20 | CC(=O)Nc1ccc(NC(=S)NC(=O)/C=C/c2ccccc2)cc1 | -7.92% (inactive)
21 | COc1cccc(NC(=O)C(Sc2nnnn2C)c2ccccc2)c1 (stereo not drawn) | 9.09% (inactive)
22 | O=C(Cc1cccs1)Nc1cccc(-c2nc3ccccc3[nH]2)c1 | -1.91% (inactive)

Row | SMILES | inhibition
23 | C=CCNC(=S)N1CCN(CCN=Cc2c(C)[nH]n(-c3ccc([N+](=O)[O-])cc3)c2=O)CC1 | -2.35% (inactive)
24 | CCOC(=O)Cc1ncccc1C(=O)Nc1ccc(OC(F)(F)F)cc1 | -0.72% (inactive)
25 | COc1ccc(NC(=O)CC2C(=O)OCC3CCCCN32)cc1Cl (stereo not drawn) | -6.39% (inactive)
26 | Cn1c(CCC(=O)Nc2ccccc2F)nnc1SCC(=O)Nc1ccccc1Cl | -1.31% (inactive)
27 | CC(C)(C)c1nnc(N/N=C/c2ccc(O)cc2)n(N)c1=O | -3.71% (inactive)
28 | Cn1cc(/C=C/c2nc3ccccc3c(=O)n2-c2cccc([N+](=O)[O-])c2)c2ccccc21 | -2.78% (inactive)
29 | S=c1[nH]cc(-c2ccc(Cl)cc2)n1-c1ccccc1 | -3.56% (inactive)
30 | COc1cc(OC)c(C(=O)OC(C)C(=O)Nc2cc(C(F)(F)F)ccc2Cl)cc1OC (stereo not drawn) | 8.47% (inactive)
31 | Cc1c(Br)c([N+](=O)[O-])nn1CC(=O)N1CCN(Cc2ccccc2)CC1 | 6.58% (inactive)
32 | COc1ccc(/C=N/n2c(C)cc(C)cc2=O)cc1 | -7.11% (inactive)
33 | S=C(NC1CCCCC1)NN1CCOCC1 | -5.63% (inactive)
34 | Cc1ccc(-c2nnc(SCC(=O)N/N=C/c3cccs3)n2-c2ccc(C)cc2)cc1 | -3.67% (inactive)
35 | Cc1ccc2c(c1)N(CC(=O)N(Cc1ccccn1)Cc1ccco1)C(=O)C(C(C)C)O2 (stereo not drawn) | -5.96% (inactive)
36 | CCCC1(C(=O)OC)NC(c2ccco2)C2C(=O)N(C)C(=O)C21 (stereo not drawn) | -3.52% (inactive)
37 | CCN(CC)CCNC(=O)CCCCCn1c(=O)[nH]c2cc(C(=O)OC)ccc2c1=O | -5.2% (inactive)
38 | CCCCCCNCCn1cnc2c(N)ncnc21 | 6.16% (inactive)
39 | COC(=O)[C@@H]1CC[C@H](C)[C@@H](c2ccc(C)cc2)N1C(=O)c1ccc(/C=N/O[C@H](C)c2cn([C@@H]3COC[C@H]3O)nn2)cc1 | -8.4% (inactive)
40 | O=C(COc1ccc(-c2ccccc2)cc1)NN=C1CCCC1 | -5.5% (inactive)
41 | CCCn1c(NC(=O)C23CC4CC(CC(O)(C4)C2)C3)nc2ccccc21 | -0.11% (inactive)
42 | O=C(c1ccccc1)c1ccc(OCC(O)CN2CCCC2)cc1 (stereo not drawn) | 13.5% (inactive)
43 | CC1(C)C(C=C(Cl)Cl)C1C(=O)N(Cc1ccc(Cl)cc1)C1CCS(=O)(=O)C1 (stereo not drawn) | 0.63% (inactive)
44 | COc1ccc2ccccc2c1CNc1nnnn1C | -8.73% (inactive)

Row | SMILES | inhibition
45 | CC1=NN(C(=O)CCCc2ccccc2)C(O)(C(F)(F)F)C1 (stereo not drawn) | -2.79% (inactive)
46 | CCCCN(CC(=O)NC(C)(C)C)C(=O)C(=O)Nc1ccc2c(c1)OCCO2 | 1.16% (inactive)
47 | CCOC(=O)c1cnc(SCC(=O)Nc2ccccc2C(=O)OC)nc1N | -2.4% (inactive)
48 | COc1ccccc1/C=N\Nc1cc(C)nc(-n2nc(C)cc2C)n1 | 2.16% (inactive)
49 | COc1ccc(Nc2cc(C)nc(-n3nc(C)cc3C)n2)cc1 | 56.8% (active)
50 | Cc1cc(C(=O)CC#N)c(C)n1-c1c(C)n(C)n(-c2ccccc2)c1=O | -2.44% (inactive)
51 | O=C(CC1NCCc2ccccc21)Nc1cccc(Cl)c1 (stereo not drawn) | -4.65% (inactive)
52 | CN(CCc1cnn(C)c1)Cc1cn(C)nc1-c1ccccc1F | 0.1% (inactive)
53 | Oc1ccc2ccc3cccc[n+]3c2c1 | -0.84% (inactive)
54 | CCCCCC1CCC(c2nnc(SCC(C)=O)o2)CC1 (stereo not drawn) | -8% (inactive)
55 | Cc1c(C(=O)NCCN2C(=O)S/C(=C\c3cccs3)C2=O)cccc1[N+](=O)[O-] | 8.76% (inactive)
56 | O=C(CN1CCN(c2ccc(O)cc2)CC1)Nc1cc(S(=O)(=O)N2CCOCC2)ccc1Cl | 1.7% (inactive)
57 | O=C(NC1CCCCC1)C1CC(=O)N(CCc2ccccc2)C1 (stereo not drawn) | -8.12% (inactive)
58 | O=C(NN1C(=O)C2C3C=CC(O3)C2C1=O)c1ccncc1 (stereo not drawn) | -9.52% (inactive)
59 | O=C1CN(C(=O)COC(=O)c2cnc(Cl)c(Cl)c2)c2ccccc2N1 | 1.7% (inactive)
60 | CCC(C)NC(=O)/C=C/c1ccc(S(=O)(=O)NCc2ccco2)cc1 (stereo not drawn) | 7.02% (inactive)
61 | O=C(O)Cc1ccc(NCc2ccccc2Cl)cc1 | 0.93% (inactive)
62 | CCS(=O)(=O)c1ccc2c(c1)N(S(=O)(=O)c1ccccc1)CC(C(=O)O)O2 (stereo not drawn) | 2.03% (inactive)
63 | O=C(Nc1nnc(Cc2ccc(Cl)cc2)s1)c1cccnc1 | -1.74% (inactive)
64 | Cc1noc(C)c1S(=O)(=O)N1CCCC(C(=O)Nc2nccs2)C1 (stereo not drawn) | -0.06% (inactive)
65 | CCN(CC)CC1(O)CCN(C(=O)c2ccc(Cl)c(Cl)c2)CC1 | 6.8% (inactive)
66 | CCCOC(=O)c1ccc(N2C(=O)c3ccccc3C2=O)cc1 | 1.49% (inactive)

Row | SMILES | inhibition
67 | S=C1NC(c2ccccc2)=NCN1c1ccc(Br)cc1 | 0.72% (inactive)
68 | CN1C(=O)/C(=C\c2ccc(-c3ccccc3)o2)SC1=S | -6.62% (inactive)
69 | CNC(=O)COC(=O)c1cc(-c2ccc(OC)cc2)nc2ccccc12 | -3.14% (inactive)
70 | Cc1ccc(-c2c(C)n([O-])c3c([n+]2=O)CCC3)cc1 | -5.77% (inactive)
71 | CC(Oc1ccc(Cl)cc1)c1ccnn1S(C)(=O)=O (stereo not drawn) | -7.83% (inactive)
72 | Cc1ccc(C(=O)Cc2nnc(C)s2)cc1 | 1.06% (inactive)
73 | O=C(Nc1nnc(C2COc3ccccc3O2)o1)c1ccc(F)cc1 (stereo not drawn) | -1.94% (inactive)
74 | COc1ccc(OCC(=O)NN2Cc3ccccc3C2=N)cc1 | 8.39% (inactive)
75 | O=C(CCc1ccccc1)NNC(=O)c1ccc(Br)cc1 | 4.58% (inactive)
76 | S=C(NN=C1CCN(Cc2ccccc2)CC1)NC1CCCCC1 | 1.24% (inactive)
77 | Cc1cc(C)cc(C(=O)NC(=S)Nc2ccc3[nH]c(=O)[nH]c3c2)c1 | 20.7% (inactive)
78 | C=CCC(C(=O)c1ccccc1)[N+](C)(C)CC=C (stereo not drawn) | -3.34% (inactive)
79 | CN(CCc1cn[nH]c1)C(=O)CC1C(=O)NCCN1Cc1cccc(Oc2ccccc2)c1 (stereo not drawn) | -3.31% (inactive)
80 | O=C(NN1C(=O)C2C3C=CC(O3)C2C1=O)c1ccccc1 (stereo not drawn) | -7.27% (inactive)
81 | COc1ccc(N=C2SC(C(=O)Nc3ccc(F)cc3)CC(=O)N2C)cc1 (stereo not drawn) | -4.67% (inactive)
82 | CCC1CO/C(=C(\C(=C(Cl)Cl)N2CCOCC2)[N+](=O)[O-])N1 (stereo not drawn) | -0.65% (inactive)
83 | O=C(CSc1ccc(-c2ccc(F)cc2)nn1)Nc1ccc2c(c1)OCCO2 | -0.29% (inactive)
84 | C#CCOCCOCCOCCNc1nc(N2CCN(C(=O)[C@H](CCCCN)n3cc([C@@H](N)C(C)CC)nn3)CC2)nc(N2CCN(C(=O)[C@H](Cc3ccc(O)cc3)n3cc([C@@H](N)C(C)CC)nn3)CC2)n1 (stereo partly drawn) | -0.05% (inactive)
85 | CN1CCN(c2ccc(S(=O)(=O)N3CCCCC3)cc2NC(=O)Cc2ccccc2F)CC1 | -6.13% (inactive)
86 | CCOC(=O)c1c(NC(=O)C2CCN(S(=O)(=O)c3ccc(Cl)cc3)CC2)sc2c1CCCC2 | 8.85% (inactive)
87 | COc1ccccc1C(=O)NN1C(=O)C2C3C=CC(O3)C2C1=O (stereo not drawn) | 52.7% (active)
88 | CCn1nc(C)c(/C=N/NC(=O)Cc2ccc(Cl)cc2)c1C | 3.28% (inactive)

Row | SMILES | inhibition
89 | CC(NC(=O)C(=O)N/N=C/c1ccc(Cl)cc1)c1ccccc1 (stereo not drawn) | -2.86% (inactive)
90 | O=C(Nc1cc(S(=O)(=O)N2CCOCC2)ccc1Cl)c1cc(=O)c2ccccc2o1 | -4.37% (inactive)
91 | CCO[C@H]1OC(C(=O)O)=C[C@@H](C2CCCCC2)[C@@H]1CCCO | 1.68% (inactive)
92 | CC1(C)CC(=O)C(N=Nc2ccc(S(=O)(=O)N3CCCCCC3)cc2)=C(O)C1 | 4.42% (inactive)
93 | Cc1onc(C(=O)NCc2ccc(F)cc2)c1[N+](=O)[O-] | 0.1% (inactive)
94 | O=C(CSc1ncnc2c1nnn2Cc1ccc(F)cc1)NC1CCCC1 | -10.6% (inactive)
95 | O=C(NC(=S)N1CCN(Cc2ccccc2)CC1)c1ccccc1 | -10.3% (inactive)
96 | O=C(NCCN1CCOCC1)Nc1cccc(Cl)c1 | -8.08% (inactive)
97 | Cn1c(=O)c2cc(S(=O)(=O)NCCC(=O)Nc3ccc(F)cc3F)ccc2n(C)c1=O | -2.88% (inactive)
98 | CC(C)NC(=S)Nc1cccc2cnccc12 | -7.44% (inactive)
99 | O=C(O)c1cccc(N2C(=O)Nc3ccccc3N2O)c1 | 7.76% (inactive)
100 | Cc1ccc2cc(CCNC(=O)c3c(-c4ccccc4Cl)noc3C)c(=O)[nH]c2c1 | 0.32% (inactive)
101 | CCn1c2ccccc2c2cc(NC(=O)COC(=O)c3ccccc3Br)ccc21 | -14.8% (inactive)
102 | Cc1nc2cc(NC(=O)NC3CC3)ccc2n1C | -0.99% (inactive)
103 | CC(C)(C)NC(=O)NC(=O)CN1CCC(Cc2ccccc2)CC1 | -4.14% (inactive)
104 | Cc1ccc(NC(=O)C(=O)NCC2CCN(C(=O)c3cccc([N+](=O)[O-])c3)CC2)cc1 | 4.77% (inactive)
105 | CN(C)CCCNC(=O)/C=C/c1ccc(OCc2c(F)cccc2Cl)cc1 | -5.92% (inactive)
106 | CC1(C)CC(=O)C2=C(C1)N=C1SCCC(=O)N1C2c1ccc(C(F)(F)F)cc1 (stereo not drawn) | -8.04% (inactive)
107 | Cc1cccc(NC(=O)c2nnn(-c3cccc(C(F)(F)F)c3)c2N)c1 | -0.25% (inactive)
108 | COC(=O)C1(O)CC(C(C)C)=NN1C(=O)c1ccc(Cl)cc1 (stereo not drawn) | -10.1% (inactive)
